The full data set covers some 8,800 targets. This sample favours those with a hit. About 0.5% of all pairs of compound and target were hits. Unmarked numbers belong to inactive results.
Assays:
Assay in all cases: log2 fold change, soluble protein after heating vs DMSO (PISA); higher = thermal stabilisation; K562 lysate, 10 uM; active = over 0.2 and 3.5 SD of the protein, either way, in both replicates (recomputed)
[1] = compound: CCCS(=O)(=O)Nc1ccc(F)c(C(=O)c2c[nH]c3ncc(-c4ccc(Cl)cc4)cc23)c1F [vemurafenib]
How it was run: (§1)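 A 30 min treatment with 10 μM compound was applied to crude K562 extract at 1 mg/mL protein in PBS pH 7.4 with 1 mM MgCl2. Heating for 3 min spanned 48°C-58°C, after which aliquots were pooled, adjusted to 0.5% NP-40 at 4°C and spun at 21,000xg for 90 min. TMTpro 16plex LC-MS/MS of the supernatant, with channel sums equalised, gave values recorded as log-two fold change in thermal stability against solvent controls, from duplicates.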

[2] = compound: CCCS(=O)(=O)Nc1ccc(F)c(C(=O)c2c[nH]c3ncc(Cl)cc23)c1F
How it was run: as §1

[3] = compound: CCN(CCCOc1ccc2c(Nc3cc(CC(=O)Nc4cccc(F)c4)[nH]n3)ncnc2c1)CCOP(=O)(O)O [barasertib]
How it was run: as §1

[4] = compound: CC[C@@H]1C(=O)N(C)c2cnc(Nc3ccc(C(=O)NC4CCN(C)CC4)cc3OC)nc2N1C1CCCC1
How it was run: as §1

[5] = compound: CC[C@@H]1C(=O)N(C)c2cnc(Nc3ccc(C(=O)N[C@H]4CC[C@H](N5CCN(CC6CC6)CC5)CC4)cc3OC)nc2N1C(C)C [volasertib]
How it was run: as §1

[6] = compound: CCn1c(C(=O)N(C2CC2)C2CC2)cc2c3c(ncn3C)c(Nc3cc(C)n(C)n3)nc21
How it was run: as §1

[7] = compound: CCn1cc(-c2ccnc3[nH]c(-c4cccc(CN(C)C)c4)cc23)c(-c2ccc(NC(=O)N(C)C)cc2)n1
How it was run: as §1

[8] = compound: CN1CCC(CNc2ccc3ncc(-c4cccc(OC(F)(F)F)c4)n3n2)CC1
How it was run: as §1

[9] = compound: CN1CCN(CCOc2cc(OC3CCOCC3)c3c(Nc4c(Cl)ccc5c4OCO5)ncnc3c2)CC1 [saracatinib]
How it was run: as §1

[10] = compound: CN1CCN(c2nc(C3=C(c4c[nH]c5ccccc45)C(=O)NC3=O)c3ccccc3n2)CC1 [sotrastaurin]
How it was run: as §1

[11] = compound: CN1CC[C@H](c2c(O)cc(O)c3c(=O)cc(-c4ccccc4Cl)oc23)[C@H](O)C1 [alvocidib]
How it was run: as §1

[12] = compound: CN1CCc2c(c3ccccc3n2Cc2ccc(C(=O)NO)cc2)C1 [Tubastatin A]
How it was run: as §1

[13] = compound: CNC(=O)C1=CC=CC=C1NC2=NC(=NC=C2Cl)NC3=C(C=C(C=C3)N4CCOCC4)OC
How it was run: as §1

[14] = compound: CNC(=O)c1ccc(Nc2ncc(C(F)(F)F)c(NCc3nccnc3N(C)S(C)(=O)=O)n2)cc1 [defactinib]
How it was run: as §1

[15] = compound: CNc1nc(-c2ccc3c(N)n[nH]c3c2)cc(N2C[C@@H](C(=O)NC3CCCCC3)CC[C@H]2C)n1
How it was run: as §1

[16] = compound: COC(=O)N[C@@H](C)CNc1nccc(-c2cn(C(C)C)nc2-c2cc(Cl)cc(NS(C)(=O)=O)c2F)n1 [encorafenib]
How it was run: as §1

[17] = compound: COC(=O)[C@H](CCSC)NC(=O)C1=C(C=C(C=C1)NC[C@H](CS)N)C2=CC=CC=C2
How it was run: as §1

[18] = compound: COc1cc(Nc2ncc3c(n2)-c2ccc(Cl)cc2C(c2c(F)cccc2OC)=NC3)ccc1C(=O)O [alisertib]
How it was run: as §1

[19] = compound: COc1cc2nc(-c3cc(F)ccc3O)nc(N[C@@H]3CNC[C@H]3C(C)(C)O)c2cc1OC
How it was run: as §1

[20] = compound: COc1cc2ncnc(Nc3ccc(F)c(Cl)c3)c2cc1OCCCN1CCOCC1 [gefitinib]
How it was run: as §1

Chain of UniProt P48507 (P48507 whole entry, looked up): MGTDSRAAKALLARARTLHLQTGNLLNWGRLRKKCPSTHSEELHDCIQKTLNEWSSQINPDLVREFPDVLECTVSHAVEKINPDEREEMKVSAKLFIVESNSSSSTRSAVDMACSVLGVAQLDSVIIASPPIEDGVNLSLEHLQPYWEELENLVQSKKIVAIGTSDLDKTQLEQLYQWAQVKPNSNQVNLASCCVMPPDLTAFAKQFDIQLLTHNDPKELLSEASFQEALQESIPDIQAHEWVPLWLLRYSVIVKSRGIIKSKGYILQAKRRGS
Chain of UniProt Q6P2E9 (Q6P2E9 whole entry, looked up): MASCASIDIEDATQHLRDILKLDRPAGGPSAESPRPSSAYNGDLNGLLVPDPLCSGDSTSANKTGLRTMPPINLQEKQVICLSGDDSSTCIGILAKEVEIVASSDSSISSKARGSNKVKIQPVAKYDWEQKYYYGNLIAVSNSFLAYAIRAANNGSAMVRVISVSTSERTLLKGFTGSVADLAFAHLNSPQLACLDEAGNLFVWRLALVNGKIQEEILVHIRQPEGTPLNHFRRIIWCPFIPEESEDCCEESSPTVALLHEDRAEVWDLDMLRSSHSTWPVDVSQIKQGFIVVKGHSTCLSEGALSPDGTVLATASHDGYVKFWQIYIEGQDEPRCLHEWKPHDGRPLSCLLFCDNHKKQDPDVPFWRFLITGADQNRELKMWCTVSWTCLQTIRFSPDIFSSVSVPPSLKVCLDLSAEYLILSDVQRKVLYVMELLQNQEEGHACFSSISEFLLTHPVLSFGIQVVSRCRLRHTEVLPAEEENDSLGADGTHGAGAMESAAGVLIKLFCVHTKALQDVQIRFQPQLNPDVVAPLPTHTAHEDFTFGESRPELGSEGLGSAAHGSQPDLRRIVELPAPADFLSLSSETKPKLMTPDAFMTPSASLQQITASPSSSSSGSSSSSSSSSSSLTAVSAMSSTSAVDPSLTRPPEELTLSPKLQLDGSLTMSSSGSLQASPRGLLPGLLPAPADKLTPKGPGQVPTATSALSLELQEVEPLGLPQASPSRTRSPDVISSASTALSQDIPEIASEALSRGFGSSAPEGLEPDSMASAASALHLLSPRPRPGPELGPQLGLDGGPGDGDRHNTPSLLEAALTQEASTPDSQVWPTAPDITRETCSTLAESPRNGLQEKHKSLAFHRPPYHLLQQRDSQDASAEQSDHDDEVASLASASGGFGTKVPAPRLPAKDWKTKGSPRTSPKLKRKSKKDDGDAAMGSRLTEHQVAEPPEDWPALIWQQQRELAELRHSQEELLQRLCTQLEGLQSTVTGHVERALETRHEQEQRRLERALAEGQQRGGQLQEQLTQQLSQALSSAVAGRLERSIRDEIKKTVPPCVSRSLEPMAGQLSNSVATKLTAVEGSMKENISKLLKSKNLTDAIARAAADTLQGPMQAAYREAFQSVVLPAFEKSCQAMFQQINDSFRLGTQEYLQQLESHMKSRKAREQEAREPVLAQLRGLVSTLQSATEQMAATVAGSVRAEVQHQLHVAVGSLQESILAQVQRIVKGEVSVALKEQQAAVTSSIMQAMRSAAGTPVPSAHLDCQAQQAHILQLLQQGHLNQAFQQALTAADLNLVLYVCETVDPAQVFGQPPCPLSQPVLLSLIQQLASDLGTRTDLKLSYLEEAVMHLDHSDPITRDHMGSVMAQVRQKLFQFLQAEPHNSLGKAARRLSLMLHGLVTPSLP
Chain of UniProt P23919 (P23919 whole entry, looked up): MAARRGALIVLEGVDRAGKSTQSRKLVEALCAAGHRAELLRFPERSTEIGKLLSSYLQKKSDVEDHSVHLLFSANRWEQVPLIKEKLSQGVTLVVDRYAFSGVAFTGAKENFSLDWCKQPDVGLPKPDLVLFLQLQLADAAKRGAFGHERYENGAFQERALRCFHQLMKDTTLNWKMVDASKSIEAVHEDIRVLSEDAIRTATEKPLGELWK
Chain of UniProt Q8NEZ5 (Q8NEZ5 whole entry, looked up): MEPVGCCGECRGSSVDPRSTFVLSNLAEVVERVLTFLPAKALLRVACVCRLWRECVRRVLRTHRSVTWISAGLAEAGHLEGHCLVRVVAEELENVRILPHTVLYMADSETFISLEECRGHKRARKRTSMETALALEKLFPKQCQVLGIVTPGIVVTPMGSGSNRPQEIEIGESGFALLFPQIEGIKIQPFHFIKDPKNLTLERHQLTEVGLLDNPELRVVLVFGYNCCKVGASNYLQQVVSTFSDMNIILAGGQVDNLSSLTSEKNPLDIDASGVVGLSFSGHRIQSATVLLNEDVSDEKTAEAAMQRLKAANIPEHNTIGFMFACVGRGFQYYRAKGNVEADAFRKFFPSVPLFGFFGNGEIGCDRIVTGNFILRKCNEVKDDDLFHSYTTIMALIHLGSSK
Chain of UniProt Q9NRY5 (Q9NRY5 whole entry, looked up): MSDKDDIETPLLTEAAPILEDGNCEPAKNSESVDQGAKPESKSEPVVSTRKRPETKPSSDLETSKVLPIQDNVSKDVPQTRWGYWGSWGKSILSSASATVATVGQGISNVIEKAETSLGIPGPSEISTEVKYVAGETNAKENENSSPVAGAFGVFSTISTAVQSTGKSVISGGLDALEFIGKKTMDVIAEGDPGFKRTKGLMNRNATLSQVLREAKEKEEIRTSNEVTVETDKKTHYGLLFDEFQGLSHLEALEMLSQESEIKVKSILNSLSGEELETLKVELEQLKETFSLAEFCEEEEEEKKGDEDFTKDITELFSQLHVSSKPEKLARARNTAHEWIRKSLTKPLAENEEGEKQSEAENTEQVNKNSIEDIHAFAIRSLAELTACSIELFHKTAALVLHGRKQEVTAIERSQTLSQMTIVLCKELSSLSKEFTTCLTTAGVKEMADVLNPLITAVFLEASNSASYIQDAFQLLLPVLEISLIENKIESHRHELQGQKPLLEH
Chain of UniProt P11171 (P11171 whole entry, looked up): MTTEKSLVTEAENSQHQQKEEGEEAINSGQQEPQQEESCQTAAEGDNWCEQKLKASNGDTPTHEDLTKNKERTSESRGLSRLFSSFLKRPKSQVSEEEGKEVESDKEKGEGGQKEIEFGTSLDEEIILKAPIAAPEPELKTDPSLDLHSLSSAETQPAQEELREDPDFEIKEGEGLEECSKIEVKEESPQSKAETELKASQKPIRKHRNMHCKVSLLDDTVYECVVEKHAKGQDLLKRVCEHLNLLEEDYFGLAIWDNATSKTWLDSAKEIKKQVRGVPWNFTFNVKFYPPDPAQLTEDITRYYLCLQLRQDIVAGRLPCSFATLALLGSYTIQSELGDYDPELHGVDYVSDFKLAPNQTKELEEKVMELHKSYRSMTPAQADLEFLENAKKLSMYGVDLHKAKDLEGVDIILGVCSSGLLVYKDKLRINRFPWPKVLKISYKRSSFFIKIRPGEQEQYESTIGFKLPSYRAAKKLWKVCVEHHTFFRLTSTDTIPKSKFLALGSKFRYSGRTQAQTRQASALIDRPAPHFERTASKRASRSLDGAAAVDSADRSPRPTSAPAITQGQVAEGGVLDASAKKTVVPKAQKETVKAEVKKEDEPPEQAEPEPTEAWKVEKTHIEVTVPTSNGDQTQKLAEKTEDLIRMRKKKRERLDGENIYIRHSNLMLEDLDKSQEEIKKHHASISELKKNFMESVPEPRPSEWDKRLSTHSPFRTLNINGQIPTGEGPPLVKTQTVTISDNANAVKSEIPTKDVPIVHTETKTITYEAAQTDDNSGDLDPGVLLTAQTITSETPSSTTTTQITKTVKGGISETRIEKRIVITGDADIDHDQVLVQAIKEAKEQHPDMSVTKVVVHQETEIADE
Chain of UniProt Q13347 (Q13347 whole entry, looked up): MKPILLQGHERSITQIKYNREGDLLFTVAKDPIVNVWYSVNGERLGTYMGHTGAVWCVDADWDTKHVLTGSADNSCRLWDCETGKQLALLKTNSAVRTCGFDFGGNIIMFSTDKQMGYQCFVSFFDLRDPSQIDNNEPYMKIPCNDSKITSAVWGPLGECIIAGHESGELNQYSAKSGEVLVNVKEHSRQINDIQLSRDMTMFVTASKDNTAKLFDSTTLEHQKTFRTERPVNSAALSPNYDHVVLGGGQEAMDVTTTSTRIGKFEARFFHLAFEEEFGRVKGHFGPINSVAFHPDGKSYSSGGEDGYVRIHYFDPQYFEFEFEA
Chain of UniProt Q56P03 (Q56P03 whole entry, looked up): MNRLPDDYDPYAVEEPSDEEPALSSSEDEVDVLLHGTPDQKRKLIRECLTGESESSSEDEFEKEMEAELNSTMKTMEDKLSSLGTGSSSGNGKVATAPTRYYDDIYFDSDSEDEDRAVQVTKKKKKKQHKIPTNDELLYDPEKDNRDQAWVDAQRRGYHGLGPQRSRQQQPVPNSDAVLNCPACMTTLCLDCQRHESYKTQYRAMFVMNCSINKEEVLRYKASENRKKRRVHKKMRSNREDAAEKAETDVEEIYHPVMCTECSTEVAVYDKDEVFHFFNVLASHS

| Target | log2 fold change [1] | log2 fold change [2] | log2 fold change [3] | log2 fold change [4] | log2 fold change [5] | log2 fold change [6] | log2 fold change [7] | log2 fold change [8] | log2 fold change [9] | log2 fold change [10] | log2 fold change [11] | log2 fold change [12] | log2 fold change [13] | log2 fold change [14] | log2 fold change [15] | log2 fold change [16] | log2 fold change [17] | log2 fold change [18] | log2 fold change [19] | log2 fold change [20] |
| --- | --- | --- | --- | --- | --- | --- | --- | --- | --- | --- | --- | --- | --- | --- | --- | --- | --- | --- | --- | --- |
| EDC4 (UniProt Q6P2E9) | 0.053 | 0.004 | 0.026 | -0.013 | -0.015 | 0.015 | -0.055 | 0.001 | 0.011 | 0.011 | -0.012 | -0.14 | 0.015 | -0.008 | -0.034 | 0.009 | -0.116 | 0.021 | 0.021 | -0.017 |
| EIF3I (UniProt Q13347) | 0.017 | 0.025 | 0.017 | -0.113 | -0.078 | 0.011 | -0.034 | -0.03 | -0.008 | 0.027 | 0.034 | -0.126 | 0.01 | 0.002 | -0.043 | -0.018 | 0.156 | 0.003 | 0.009 | -0.03 |
| EPB41 (UniProt P11171) | -0.051 | 0.005 | -0.009 | -0.033 | -0.02 | 0.022 | 0.026 | -0.135 | 0.014 | 0.026 | 0.044 | -0.02 | 0.011 | 0.015 | -0.067 | 0.01 | -0.001 | 0.02 | -0.036 | 0.007 |
| FAM114A2 (UniProt Q9NRY5) | 0.054 | 0.049 | 0.086 | 0.131 | -0.013 | 0.014 | 0.049 | -0.039 | 0.03 | 0.033 | 0.021 | 0.134 | 0 | 0.032 | 0.037 | 0.219 | 0.027 | 0.127 | 0.118 | 0.073 |
| FBXO22 (UniProt Q8NEZ5) | 0.017 | 0.001 | 0.025 | 0.011 | -0.027 | 0.012 | -0.002 | -0.008 | -0.015 | 0.01 | -0.027 | -0.002 | -0.074 | 0.01 | -0.004 | -0.014 | -0.006 | 0.034 | 0.013 | 0.017 |
| GCLM (UniProt P48507) | 0.014 | 0.025 | -0.007 | 0 | -0.015 | -0.013 | -0.011 | -0.012 | 0.011 | -0.022 | 0.028 | -0.049 | 0.003 | 0.003 | -0.038 | -0.003 | -0.004 | 0.05 | 0.002 | -0.023 |
| DTYMK (UniProt P23919) | -0.008 | 0.042 | 0.022 | -0.062 | 0.006 | 0.059 | 0.011 | -0.032 | 0.011 | -0.033 | 0.037 | -0.095 | 0.01 | -0.006 | 0.04 | -0.061 | 0.283 (active) | 0.009 | -0.007 | -0.011 |
| EAPP (UniProt Q56P03) | 0.246 | 0.038 | -0.048 | 0.06 | 0.02 | 0.009 | -0.085 | -0.092 | 0.034 | -0.008 | 0.048 | -0.025 | 0.078 | -0.017 | 0.107 | -0.014 | -0.053 | -0.042 | 0.017 | -0.03 |
